The test system of the assay is HL-60(TB) leukemia. Nature of the assay: NCI-60 one-dose screen, 48 h (100 = growth as untreated, 0 = no growth, -100 = all killed). The settings on record: 10 µM unless noted.

Molecules are shown by their SMILES. About 83,000 compounds went through this panel and 20% of them were active in at least one assay; those are over-represented in the sample as a whole.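 How to read the values: 0–100, growth inhibition (40 = 60% inhibited); 0, no net growth; -100 to 0, cell death (-40 = 40% of starting cells died; -100 = all dead).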 Values without a mark were called inactive. Calls of active or inactive are those of the source. Rule for the calls: active = growth percent below 10; inactive = the rest.

In the case of `COc1cc(C2C=C(c3ccc(Cl)cc3)N=C3SC(C)=CN32)cc(OC)c1OC` (centres undefined), the growth was 93.6%.
With `COc1cc(Nc2ncnc(Nc3ccc4c(n3)NC(=O)C(C)(C)O4)n2)cc(OC)c1OC` the figure was 46.8%.
With `CC1CCN(C(=O)OCc2nc3nc(Cl)nc(N4CCOCC4)c3[nH]2)CC1` the figure was -43.5% (active); with `COc1ccc(/C=N/NC(=O)c2cnn3c2NC(c2ccccc2)C3)cc1OC1CCCC1` (centres undefined), 101%.
The same measure for `C#Cc1cccc(Nc2nc(Cl)nc3cc(NC(=O)CCl)ccc23)c1`: -45.8% (active); for `O=S(=O)(NCCCNc1cc(-c2cn(-c3ccccc3)nc2-c2cccc(O)c2)ccn1)c1ccc(F)cc1`: 30.5%; for `COc1cccc(C(=O)NNc2nc(Cl)nc(N3CCN(C(c4ccccc4)c4ccccc4)CC3)n2)c1`: 0.787% (active).
As to `O=[N+]([O-])c1ccc(N/N=C/c2cccc3ccccc23)nc1`, the growth is 26.4%.
Regarding `NS(=O)(=O)Oc1ccc(-c2ccc3sccc3c2)cc1`, the growth was 99.7%.
The same measure for `O=C(N=Nc1c(O)[nH]c2ccc(Br)cc12)c1cc(-c2ccccc2)on1`: 84.9%; for `CC(C)c1ccc(Cn2ccc3c4c(N)nc(NC5CC5)nc4ccc32)cc1`: -68.8% (active); for `CN(C)c1ccc(/C=C\c2ccnc3ccccc23)cc1`: 26.1%.
With `COc1ccc(-c2nn(-c3ccc(NC(=O)c4ccc(Cl)c(C(F)(F)F)c4)cc3)cc2-c2ccncc2)cc1Cl` the figure was 2.89% (active); with `Nc1nc(-c2cccc3ccccc23)cc2ccccc12`, -48.5% (active).

The values are drawn from PubChem BioAssay (NCI).
